In paper PMC4552634, “A New Set of Chemical Starting Points with Plasmodium falciparum Transmission-Blocking Potential for Antimalarial Drug Discovery” (PLoS ONE, 2015):
In all, about 13,000 compounds went through this assay and about 3,200 (25%) showed an effect of 50% or more. The list shows a part of the results. Square brackets hold non-standard residues; d marks the D form. Peptide text beside a SMILES is read from it. * marks the point of attachment. Butanoyl(4-(4-HOPh)) = O=C(CCCc1ccc(O)cc1)*

Tested on: P. falciparum stage V gametocytes
Design: BacTiter-Glo ATP luminescence viability of purified stage V gametocytes in 384-well plates, per cent inhibition versus DMSO
Details: 48 h, 5 µM; inhibitor

Row | Compound | % Inhibition [%]
1 | Cn1cccc1CCNCc1ccc(-c2cccc(-c3nc4cc(F)ccc4[nH]3)c2)cc1.O=C(O)C(F)(F)F [TCMDC-132684] | 7.89
2 | COc1ccccc1NS(=O)(=O)c1cc(C(=O)Nc2ccc(N3CCOCC3)c(S(=O)(=O)Nc3ccccc3Cl)c2)ccc1Cl [TCMDC-125591] | 13
3 | COC(=O)c1cccc(N2CCN(CCCNC(=O)/C(=C/C=C/c3cc4cc(Cl)c(Cl)cc4[nH]3)OC)CC2)c1 [TCMDC-139338] | 20.82
4 | COc1cccc(Nc2nnc(SCC(=O)NNC(=O)c3ccccn3)s2)c1 [TCMDC-124565] | 57.52
5 | CN1CC[C@@H](Oc2cc(NC(=O)Nc3ccccc3Br)ccc2Cl)C1 [TCMDC-136144] | 79.19
6 | CC[C@H](C)CNC(=O)c1cncc(-c2ccc(CNC3Cc4ccccc4C3)cc2)c1 [TCMDC-134240] | -0.9583
7 | CC[C@@]1(O)C(=O)OCc2c1cc1n(c2=O)Cc2c-1nc1cc3c(cc1c2CN1CCN(C)CC1)OCCO3 [TCMDC-131875] | -10.57
8 | O=C(Nc1ccc(Cl)c(Cl)c1)Nc1ccc(F)c([N+](=O)[O-])c1 [TCMDC-125042] | -17.87
9 | CC(C)CNCc1ccc(-c2ccc(CN(C(=O)Nc3ccccc3)C3CCN(Cc4ccccc4)CC3)cc2)cc1 [TCMDC-140598] | 108.5
10 | O=C(/C=C/c1ccc([N+](=O)[O-])cc1)N1CCC(NS(=O)(=O)c2ccc(F)cc2)CC1 [TCMDC-139441] | 26.45
11 | COc1ccc2nccc([C@@H](O)CN3CCC(NCc4ccc5c(c4)oc(=S)n5C)CC3)c2c1 [TCMDC-141186] | 1.23
12 | OC(c1ccccc1)C1CN(CCc2ccccc2)CCC1(O)c1ccccc1 (stereo not drawn) [TCMDC-131287] | -3.552
13 | O=C(NCC(=O)N1CCC[C@H]1C(=O)O)[C@@H](Cc1ccccc1)NC(=O)[C@@H]1CCCN1C(=O)CCCc1ccc(O)cc1 [TCMDC-141970] ({Butanoyl(4-(4-HOPh))}-P[dF]GP-OH) | -16.67
14 | O=C(Cn1c(=O)cnc2ccccc21)Nc1cccc(C(=O)Nc2cccc(C(F)(F)F)c2)c1 [TCMDC-125468] | 18.7
15 | CC(C)(C)OC(=O)c1c(NC(=O)/C=C/c2ccc(O)c(O)c2)sc2c1CCCC2 [TCMDC-131558] | -45.09
16 | Cc1cccc2[nH]c(-c3cccc(-c4cccc(NC(=O)c5ccc(=O)[nH]n5)c4)c3)nc12 [TCMDC-137033] | -59.71
17 | COc1ccccc1N(C)CCNc1cc(C)nc(Nc2ccc(C)cc2)n1 [TCMDC-133456] | -44.09
18 | COc1cc2c(cc1C(F)(F)F)N(C(=O)Nc1cc(F)cc(-c3cccnn3)c1)CC2 [TCMDC-139045] | -0.3523
19 | COc1ccc(COc2cc(NCCCN)nc3ccccc23)cc1 [TCMDC-139286] | 99.04
20 | O=C(N[C@H]1CCN(Cc2ccc(OCCN3CCCC3)c(Cl)c2)C1)c1ccc(Cl)c(Cl)c1 [TCMDC-140273] | 27.77
21 | CC[C@H](C)CNC(=O)c1ccnc(-c2ccc(CNCCCc3ccccc3)cc2)c1 [TCMDC-134251] | 81.79
22 | C[C@@H](CC1CCCCC1)OC(=O)N[C@H]1CCN(C#N)C1 [TCMDC-138496] | 45.07
23 | CN(CCCc1c[nH]c2ccccc12)CCC1CCC(NC(=O)/C=C/c2ccc(Cl)c(Cl)c2)CC1 (centres unmarked) [TCMDC-139449] | -10.77

Row | Compound | % Inhibition [%]
24 | Cc1ccccc1C(=O)Nc1cccc(-c2nc3ncccn3c2C)c1 [TCMDC-125138] | 25.46
25 | COc1ccc(NC(=O)Nc2cccc(-c3cccc(-c4nc5c(C)cccc5[nH]4)c3)c2)cc1 [TCMDC-133247] | -12.94
26 | CC(=O)Nc1ccc(CN2CCC(NC(=O)c3ccc(-c4cccc(F)c4)s3)CC2)cc1 [TCMDC-134333] | 6.679
27 | NC(N)=Nc1ccc(CCc2ccc(N=C(N)N)cc2)cc1 [TCMDC-137701] | -9.941
28 | O=C(NCc1cccs1)[C@H](Cc1ccccc1)Nc1ccnc(NCCc2ccccc2)n1 [TCMDC-134810] | 62.6
29 | Cc1noc(-c2ccccc2)c1NC(=O)NC1CCN(CCCCCNC(=O)/C=C/c2ccc(Cl)c(Cl)c2)CC1 [TCMDC-135890] | -22.75
30 | Cc1nn(-c2ccccc2)nc1C(=O)N(Cc1ccc(-c2ccc(CNCCc3ccc(S(C)(=O)=O)cc3)cn2)cc1)C(C)CN(C)C (centres unmarked) [TCMDC-141524] | 25.84
31 | Cc1cc(Nc2cccc(Cl)c2)nc2ccc(NC(=O)c3ccc(=O)[nH]c3)cc12 [TCMDC-125285] | -92.28
32 | Cc1cccc(C)c1OC(=O)C(C)C(O)C1(Sc2ccccc2)CCN(C)CC1 (centres unmarked) [TCMDC-132104] | 17.64
33 | Brc1cc2c(cc1C=NNc1nc(Nc3ccccc3)nc(Nc3ccccc3)n1)OCO2 [TCMDC-124195] | 14.96
34 | C1=CN(Cc2ccccc2)C=CC1=C1C=Nc2ccccc21 [TCMDC-138319] | 1.652
35 | Nc1ncc(-c2cn[nH]c2)cc1-c1nc2ccc(F)cc2[nH]1 [TCMDC-133559] | 26.39
36 | CCCCn1c(N)c(N(Cc2ccco2)C(=O)C=Cc2cc(OC)c3c(c2)OCCO3)c(=O)[nH]c1=O [TCMDC-125328] | -14
37 | N#Cc1ccc(CNCCCCCCCNCc2ccc(-c3ccccc3)cc2)cc1 [TCMDC-140407] | 71.46
38 | CCCC(=O)Nc1ccc(Cl)c(NC(=O)COc2cc(C)ccc2C(C)C)c1 [TCMDC-123706] | -6.515
39 | CCCCCCCn1c(=O)c(C(=O)Nc2c(C)cccc2C)c(O)c2ccccc21 [TCMDC-124465] | 13.41
40 | CN1CCC(C(=O)Nc2cccc(-c3ccc(-c4nc5ccc(C(F)(F)F)cc5[nH]4)cc3)c2)CC1 [TCMDC-132190] | 21.59
41 | CC[C@H]1CN2CC[C@H]1C[C@@H]2[C@@H](O)c1cc(Cl)nc2ccc(OC)cc12 [TCMDC-137467] | -42.11
42 | CCc1cccc(NC(=O)c2ccc(CN3CCCN(CC4CCCCC4)CC3)cc2)c1 [TCMDC-136399] | -29.35
43 | O=C(Nc1cccc(-c2cccc(-c3nc4ccc(C(F)(F)F)cc4[nH]3)c2)c1)c1ccc(=O)[nH]n1 [TCMDC-137031] | -1.351
44 | CN(c1ccc(C(=O)N[C@@H](CCC(=O)O)C(=O)O)cc1)S(=O)(=O)c1ccc2nc(N)[nH]c(=O)c2c1 [TCMDC-137344] | 2.989
45 | c1ccc(CCNc2nc(NCC(c3ccccc3)c3ccccc3)c3[nH]cnc3n2)cc1 [TCMDC-131858] | -2.796
46 | CNCCNCc1ccc(-c2cccc(-c3nc4ccc(C(F)(F)F)cc4[nH]3)c2)cc1 [TCMDC-132826] | 78.68

Row | Compound | % Inhibition [%]
47 | Cc1[nH]c(C)c(-c2ccc(-c3ccc(OCC(F)(F)F)cc3)nc2)c(=O)c1Cl [TCMDC-132306] | 43.23
48 | O=C(c1cc2nc3c(c(C(F)(F)F)n2n1)CCc1ccccc1-3)N1CCN2CCCC2C1 (stereo not drawn) [TCMDC-123850] | 0.1952
49 | CCOc1cc(CC)ccc1C1CCN(CCCCNC(=O)c2ccc(NC(=O)c3ccc(C#N)cc3)cc2)CC1 [TCMDC-138662] | 87.14
50 | CCCCOc1ccc(CNCCCCCCNCc2ccc(OCCCC)c3ccccc23)c2ccccc12 [TCMDC-137281] | 121.9
51 | O=C1COc2ccc(S(=O)(=O)N3CCC[C@@H]3CCN3CCC(c4c[nH]c5cnccc45)CC3)cc2N1 [TCMDC-141172] | 41.57
52 | CC1CCCCN1CCCNc1ncc2c(-c3ccc(NC(=O)Nc4cc(C(F)(F)F)ccc4F)c(F)c3)nn(C)c2n1 (centres unmarked) [TCMDC-141608] | 97.41
53 | CN(C)c1ccc(CN2CCC(CNC(=O)c3cc(-c4cccc(F)c4)cs3)C2)cc1 (stereo not drawn) [TCMDC-134454] | 71.45
54 | NC(N)=NC(=O)Nc1ccc(Cl)c([N+](=O)[O-])c1 [TCMDC-137567] | -21.87
55 | O=C(/C=C/c1ccccc1Cl)NC1CCC(CN2C3CCC2CC(c2c[nH]c4ccccc24)C3)CC1 (centres unmarked) [TCMDC-139931] | 92.87
56 | Oc1cccc(-c2nc(-c3ccccc3)c(-c3ccc(Oc4ccc(-c5[nH]c(-c6cccc(O)c6)nc5-c5ccccc5)cc4)cc3)[nH]2)c1 [TCMDC-125666] | -19.27
57 | CC(C)COc1ccc(C(O)C(CN2CCCCC2)c2ccccc2)cc1 (centres unmarked) [TCMDC-124253] | 31.95
58 | CC(=O)Nc1ccc(OCCN(Cc2ccccc2C(F)(F)F)c2ccc(C#N)c(C(F)(F)F)c2)cc1 [TCMDC-132802] | 0.1764
59 | CC(=O)Nc1ccc(CCNC(C)Cc2ccc(C(=O)Nc3ccc(CC(C)NCCc4cccc(Cl)c4)cc3)cc2)cc1 (centres unmarked) [TCMDC-139828] | 108.3
60 | COc1ccc(-c2cccc(NC(=O)c3cccc(Cl)c3)c2)cc1CN1CCCN(C)CC1 [TCMDC-132614] | -18.61
61 | CCCCc1ccc(NC(=O)Nc2ccc3c(c2)CCNCC3)cc1 [TCMDC-141500] | 0.2373
62 | Cc1cc(N[C@@H](CC(C)C)C(=O)NCCc2ccccc2)nc(NCC2CCCCC2)n1 [TCMDC-134920] | -75.82
63 | O=C(Nc1ccsc1C(=O)NC1CCCCC1)c1ccc(F)cc1 [TCMDC-123789] | -7.21
64 | O=C(O)C(F)(F)F.c1ccc2[nH]c(-c3ccc(-c4ccc(CN5CCN(CCN6CCOCC6)CC5)cc4)cc3)nc2c1 [TCMDC-133928] | -28.02
65 | O=C(NCCc1ccccc1F)c1cc(Br)cc(N2CCN(c3ccncc3)CC2)c1 [TCMDC-135147] | -5.133
66 | CC[C@H]1CN2CC[C@H]1C[C@H]2[C@H](O)c1cc(/C=C/c2ccccc2)nc2ccc(OC)cc12 [TCMDC-141329] | 62.86
67 | N#Cc1cccc(NC(=O)Nc2ccc(-c3cccc(-c4nc5ccc(F)cc5[nH]4)c3)cc2)c1 [TCMDC-133199] | 24.35
68 | CN(Cc1cc(C(F)(F)F)cc(C(F)(F)F)c1)C(=O)C1CNCC1c1ccc(F)cc1 (stereo not drawn) [TCMDC-137553] | 10.31
